Only some compounds are listed: those with a hit (about 2.2% of all), similar ones and a draw of the others.
MITF TRPM1 inh – MITF TRPM1 promoter inhibition in SK-MEL-5 cells; 330,000 tested, 0.83% active; inhibition, % at 12.5 µM; SK-MEL-5 TRPM1 promoter luciferase, 24 h; AID 488899;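 active = mean inhibition across replicates of 60% or more, whatever share of single replicates reaches that level; inconclusive = some that reach 60%, reason not given; inactive = mean inhibition across replicates below 60%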
Shn3 3UTR inh – Schnurri-3 reporter inhibition in Clone20 osteoblasts | inhibition, % at 12.5 µM | 360,000 tested, 0.52% active | Clone20 osteoblast Shn3 3'UTR firefly luciferase, 24 h;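 active = mean inhibition of at least 75% with every replicate also reaching 75%; inconclusive = mean inhibition at least 75% but some replicate below; inactive = mean inhibition below 75%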;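 note: 0% = median of neutral control wells and 100% = pilot-screen positive control compound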
EBV LMP1 NFkB – inhibitors of Epstein-Barr LMP1-induced NF-kappaB reporter; LMP1-induced NF-kappaB luciferase reporter cells, luminescence; inhibition, % at 12.5 µM; 350,000 tested, 0.69% active; in the data active = inhibition above about 41%; inconclusive = no clear call, values can overlap the other calls;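 note: 0% = neutral control wells and 100% = reference inhibitor control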
EWS-Fli block – EWS/Fli transcriptional activity inhibition | A673 NR0B1-luciferase reporter, viability-normalised | 350,000 tested, 0.67% active | inhibition, % at 12.6 µM;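 active = mean inhibition of at least 50% after viability correction, with every replicate also passing that limit; inconclusive = mean reaches 50% but only one of two replicates passes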;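 note: firefly luciferase signal divided by Alamar Blue viability fluorescence both relative to DMSO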
LGR2 inh – Drosophila LGR2 receptor signaling inhibition | HEK293 LGR2, CRE-luciferase, bursicon-stimulated, 4 h | inhibition, % at 9.99 µM | 380,000 tested, 0.35% active;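 active = drop in luminescence signal, shown as inhibition above about 50% in the replicate tests, limit read from the data, passing the limit was not always enough; inconclusive = probably only some replicates passing the limit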;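 note: agonist challenge used bursicon conditioned medium at about half maximal strength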
PAX8 reporter – lowers PAX8-driven luciferase in RMG-I cells; RMG-I TPO-luciferase reporter, SteadyGlo, 24 h; inhibition, % at 12.6 µM; 360,000 tested, 1.2% active; AID 652154;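 active = mean replicate inhibition at least 60% with every replicate also reaching 60%; inconclusive = only one of the two criteria is met; inactive = mean below 60% and not all replicates reaching 60%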;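 note: luciferase light reporting Pax8 driven TPO promoter activity; plate controls were median of neutral control wells for no effect and mitoxantrone controls for full effect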
* = called active by the depositor; ! = not active in a repeat.

How did COc1cc2c(cc1OC)C1CC(=O)C(CC(C)C)CN1CC2 (configuration not stated) do in these assays?
MITF TRPM1 inh: -1; Shn3 3UTR inh: 4; EBV LMP1 NFkB: -5; EWS-Fli block: 3; LGR2 inh: 1; PAX8 reporter: 4

Results for CN(C)c1ccc(/C=C2/SC(=O)N(CCN=C3NS(=O)(=O)c4ccccc43)C2=O)cc1 ?
MITF TRPM1 inh: -33; Shn3 3UTR inh: -45; EBV LMP1 NFkB: -14; EWS-Fli block: -31; LGR2 inh: -20; PAX8 reporter: -36

How did CCOC(=O)c1c(C)[nH]c(C(=O)CSc2nnc(-c3ccncc3)n2CC)c1C do in these assays?
MITF TRPM1 inh: -6; Shn3 3UTR inh: 3; EBV LMP1 NFkB: 1; LGR2 inh: 10

How did O=C(Nc1ccc2nc3n(c(=O)c2c1)CCCC3)c1cc([N+](=O)[O-])ccc1F do in these assays?
MITF TRPM1 inh: 81*; Shn3 3UTR inh: 91*; EBV LMP1 NFkB: 2

How did O=C(NCc1ccco1)C1CCCN(S(=O)(=O)c2ccc(Br)cc2)C1 (configuration not stated) do in these assays?
MITF TRPM1 inh: 2; Shn3 3UTR inh: 3; EBV LMP1 NFkB: -4; EWS-Fli block: 5; LGR2 inh: -32; PAX8 reporter: 131*

How did Cc1ccc(S(=O)(=O)N(C)C[C@H]2OCCCC[C@H](C)Oc3ccc(NS(=O)(=O)c4ccccc4)cc3C(=O)N([C@H](C)CO)C[C@@H]2C)cc1 do in these assays?
EWS-Fli block: 20; LGR2 inh: -4; PAX8 reporter: 62*

Results for COc1ccc(CCNc2ccc(C(=O)O)cc2[N+](=O)[O-])cc1OC ?
MITF TRPM1 inh: -2; Shn3 3UTR inh: 5; EBV LMP1 NFkB: -6; EWS-Fli block: -3; LGR2 inh: -12; PAX8 reporter: 6

How did C[C@H](CO)N1C[C@H](C)[C@H](CN(C)CC2CCOCC2)Oc2ncc(C#Cc3ccncc3)cc2C1=O do in these assays?
EWS-Fli block: -20

What do the screens show for `CCCCNC(=S)N/N=C/c1cccc(OCC)c1O`?
MITF TRPM1 inh: -32; Shn3 3UTR inh: -8; EBV LMP1 NFkB: -11; EWS-Fli block: -5; LGR2 inh: -33; PAX8 reporter: -96

Results for Cc1c(C(=O)N2CC3(CC(c4cccc(NC(=O)CC(c5ccccc5)c5ccccc5)c4)=NO3)C[C@@H]2C(N)=O)cc([N+](=O)[O-])cc1[N+](=O)[O-] (some centres not stated) ?
MITF TRPM1 inh: 33; Shn3 3UTR inh: 12; EBV LMP1 NFkB: -8; EWS-Fli block: 6; LGR2 inh: 11; PAX8 reporter: 65*

What do the screens show for `CCOC(=O)Cc1csc(N/N=C\c2ccc(N(C)C)cc2)n1`?
MITF TRPM1 inh: -12; Shn3 3UTR inh: 7; EBV LMP1 NFkB: 81*; EWS-Fli block: 23; LGR2 inh: 2; PAX8 reporter: -26

How did CCCC[C@@H](O)C1=C(COC)C[C@H]2C(=O)N(Cc3ccccc3)C(=O)[C@H]2[C@H]1CO do in these assays?
EWS-Fli block: 0; PAX8 reporter: 6

What do the screens show for `CCN(CC)S(=O)(=O)c1cccc(-n2c(O)c(C=Nc3ccccc3C(=O)O)c3ccccc3c2=O)c1`?
MITF TRPM1 inh: 54; Shn3 3UTR inh: -18; EBV LMP1 NFkB: 58*; EWS-Fli block: -4; LGR2 inh: 14; PAX8 reporter: 28

How did Cc1oc(-c2ccc(Cl)cc2)nc1CN1CCC(C(=O)NCCCN2CCOCC2)CC1 do in these assays?
MITF TRPM1 inh: 4; Shn3 3UTR inh: 0; EBV LMP1 NFkB: -12

What do the screens show for `C[C@@H]1CN([C@H](C)CO)S(=O)(=O)c2ccc(/C=C/c3ccccc3)cc2O[C@H]1CN(C)C(=O)C1CC1`?
EWS-Fli block: 12; LGR2 inh: -6

Results for CC(=O)Nc1ccc(NC2=C(Cl)C(=O)c3ccccc3C2=O)cc1 ?
EWS-Fli block: 47; LGR2 inh: 56*; PAX8 reporter: -6

Results for Cn1c(=O)c(C(=O)NNC(=O)c2ccc(Br)cc2)c(O)c2ccccc21 ?
MITF TRPM1 inh: 20; Shn3 3UTR inh: 1; EBV LMP1 NFkB: -4; EWS-Fli block: 17; LGR2 inh: 7; PAX8 reporter: 64*

Results for CC(=O)N1CCN(c2ccc(NC(=O)c3ccc([N+](=O)[O-])o3)cc2Cl)CC1 ?
MITF TRPM1 inh: 95*; Shn3 3UTR inh: 96*; EBV LMP1 NFkB: -26; EWS-Fli block: 50; LGR2 inh: 26; PAX8 reporter: 102*

What do the screens show for `CC(C)(C)C(=O)/C(=C/c1ccc(Cl)cc1)n1cncn1`?
MITF TRPM1 inh: 94*; Shn3 3UTR inh: inconclusive; EBV LMP1 NFkB: -6; EWS-Fli block: 49; LGR2 inh: 42; PAX8 reporter: 86*

What do the screens show for `O=C(C1CCC(CNS(=O)(=O)c2cccs2)CC1)N1CCN(c2ccc(Cl)cc2)CC1` (configuration not stated)?
MITF TRPM1 inh: 69*; Shn3 3UTR inh: 88*; EBV LMP1 NFkB: 33; LGR2 inh: 33; PAX8 reporter: 68*

What do the screens show for `CO[C@H]1CN(C)C(=O)c2cc(NS(=O)(=O)c3ccccc3C)ccc2OC[C@H](C)N(S(C)(=O)=O)C[C@H]1C`?
EWS-Fli block: 2; LGR2 inh: -11; PAX8 reporter: 3

What do the screens show for `CCC1CCCCN1S(=O)(=O)c1ccc(NC(=O)c2ccncc2)cc1` (configuration not stated)?
MITF TRPM1 inh: 24; Shn3 3UTR inh: 88*; EBV LMP1 NFkB: 18; LGR2 inh: 9; PAX8 reporter: 12

What do the screens show for `COc1cc2ccnc(Cc3cccc(OC)c3OC)c2cc1OC`?
MITF TRPM1 inh: 10; Shn3 3UTR inh: 86*; EBV LMP1 NFkB: 20; EWS-Fli block: 7; LGR2 inh: 1; PAX8 reporter: 5

How did COc1ccccc1C#Cc1ccc([C@@H]2[C@H](C#N)N(C(=O)C3CCCCC3)[C@H]2CO)cc1 do in these assays?
LGR2 inh: 13; PAX8 reporter: 26

Results for COc1ccc(S(=O)(=O)N2CCN(C(=O)c3cc(-c4ccc(Br)cc4)n[nH]3)CC2)cc1OC ?
MITF TRPM1 inh: 22; Shn3 3UTR inh: 91*; EBV LMP1 NFkB: 18; EWS-Fli block: 24; LGR2 inh: 18; PAX8 reporter: 51

What do the screens show for `COc1ccc(-c2cc(C#N)nc(Cl)n2)cc1`?
MITF TRPM1 inh: 66*; Shn3 3UTR inh: 8; EBV LMP1 NFkB: 3; EWS-Fli block: -7; LGR2 inh: -12; PAX8 reporter: 2

Assay outcomes from PubChem.
